Experimental data: PubChem BioAssay (EPA / NIEHS)
Records with an inconclusive call do not appear. Activity calls are given as the source filed them. The calls were made as follows: active = hit-call score of the fitted dose curve at least 0.9, where 1 is the maximum; inconclusive = response in the unintended direction; inactive = score below 0.9.

biological target: human Vitamin D Receptor (VDR), VDR (gene 7421) (UniProt P11473); test: ATG_VDR_TRANS: Attagene TRANS-FACTORIAL HepG2 Assay for human Vitamin D Receptor (VDR) (AID 2283022)
Sequence (P11473 whole entry, looked up): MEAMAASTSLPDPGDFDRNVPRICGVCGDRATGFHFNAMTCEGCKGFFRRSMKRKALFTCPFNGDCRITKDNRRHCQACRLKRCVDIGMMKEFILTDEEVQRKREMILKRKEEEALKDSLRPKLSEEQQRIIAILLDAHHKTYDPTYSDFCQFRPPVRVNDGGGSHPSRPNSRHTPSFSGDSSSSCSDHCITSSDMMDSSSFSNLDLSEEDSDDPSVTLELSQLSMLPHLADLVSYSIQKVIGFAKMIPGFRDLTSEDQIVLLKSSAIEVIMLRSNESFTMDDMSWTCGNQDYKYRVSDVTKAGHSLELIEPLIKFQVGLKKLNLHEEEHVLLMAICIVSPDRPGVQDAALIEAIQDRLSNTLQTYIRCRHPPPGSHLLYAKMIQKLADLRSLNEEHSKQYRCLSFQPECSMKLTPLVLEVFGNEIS
Description: ATG_TRANS is a cell-based, multiplexed-readout assay that uses HepG2, a human liver cell line, with measurements taken at 24 hours after chemical dosing in a 24-well plate.ATG_VDR_TRANS is one of 30 assay component(s) measured or calculated from the ATG_TRANS assay. It is designed to make measurements of mRNA induction, a form of inducible reporter, as detected with fluorescence intensity signals by Reverse transcription polymerase chain reaction (RT-PCR) and Capillary electrophoresis technology.Data from the assay component ATG_VDR_TRANS was analyzed into 1 assay endpoint. This assay endpoint, ATG_VDR_TRANS, was analyzed in the positive analysis fitting direction relative to DMSO as the negative control and baseline of activity. Using a type of inducible reporter, measures of mRNA for gain-of-signal activity can be used to understand the reporter gene at the transcription factor-level as they relate to the gene VDR. Furthermore, this assay endpoint can be referred to as a primary readout, because this assay has produced multiple assay endpoints where this one serves a reporter gene function. To generalize the intended target to other relatable targets, this assay endpoint is annotated to the nuclear receptor intended target family, where the subfamily is non-steroidal.
Human liver HepG2 cells are transiently transfected with multiple reporter transcription units (MRTUs) in 6-well plates using FuGene 6 reagent (Roche; 3 ml FuGene/1 mg DNA). The MRTU constructs are regulated by a cis-regulating element (promoter). […] A major difference between the CIS and TRANS system is that in CIS activities of endogenous TFs are measured, whereas the TRANS assay evaluates changes in activities of exogenous, chimeric NR-Gal4 proteins. […] At the end of 24 hour incubation, total RNA was isolated using TriZol reagent (Invitrogen). The isolated RNA is then reverse-transcribed using oligo(dT) primer and Mo-MLV reverse transcriptase (Invitrogen) with DNAse I (Ambion) treatment for 30 min. The one-tenth of the produced cDNA was amplified by PCR using Taq DNA polymerase (Invitrogen) and two reporter sequence-specific primers. The PCR products were fluorescently labeled by primer extension with 6-arboxyfluorescein (6-FAM) 5'-labeled reporter sequence-specific primer (2 min at 95 C, 20 s at 68 C and 10 min at 72 C) and these products were digested with 5U of HpaI (New England Biolabs) for 2h at 37 C. The fragments were purified using Qiaquick PCR columns (Qiagen), analyzed on an ABI 3130xL genetic analyzer (Applied Biosystems) with peak positions identified by using a set of X-rhodamine (ROX)-labeled MapMarker1000 molecular weight standards (BioVentures). The raw capillary electrophoresis data was processed using Attagraph software (Attagene).

SMILES	outcome
C=C(C)C(=O)OCCCCCCCCCCCC	inactive
CC(=O)OCc1ccccc1	inactive
CC1CCC(C(C)(C)S)C(=O)C1 (stereo not given)	inactive
O=C(Nc1ccccc1)c1cc(Cl)ccc1O	inactive
O=C(C=Cc1ccccc1)OCCc1ccccc1	inactive
O=C1CCCCC1C1CCCCC1 (stereo not given)	inactive
C=C[C@@]1(C)CC(=O)[C@]2(O)[C@@]3(C)[C@@H](O)CCC(C)(C)[C@@H]3[C@H](O)[C@H](OC(C)=O)[C@@]2(C)O1	inactive
COc1ccc(-c2coc3cc(O)cc(O)c3c2=O)cc1	inactive
C=CC(C)(CCC=C(C)C)OC(=O)C=Cc1ccccc1 (stereo not given)	inactive
CCCc1ccc(O)c(OC)c1	inactive
C=CCOC(=O)c1ccc(C(=O)OCC=C)c(C(=O)OCC=C)c1	inactive
CC(=O)C(C)C	inactive
COc1cc(C)ccc1O	inactive
C=CC(=O)OCCCCCCCC(C)C	inactive
CC(=O)OCCc1ccccc1	inactive
Oc1ccc(-c2ccccc2)c(Cl)c1	inactive
CCCCCCO	inactive
CCCCCCCCCCCC(=O)OCC	inactive
C=C[Si](OCCOC)(OCCOC)OCCOC	inactive
CC(C)(CO)COC(=O)C(C)(C)CO	inactive

SMILES	outcome
CCCCCCCCCCCCCC(=O)OC(C)C	inactive
O=C(OCCc1ccccc1)c1ccccc1	inactive
CC(C)C(=O)OCCOc1ccccc1	inactive
CCCC(CC)c1ccccc1 (stereo not given)	inactive
CCCCCCCCCC(C)=O	inactive
Nc1ccnc(=O)[nH]1	inactive
CC(=O)OC(C)c1ccccc1 (stereo not given)	inactive
CCCCC(CC)COS(=O)(=O)O (stereo not given)	inactive
CCOC(=O)c1ccc(C)cc1	inactive
O=S(=O)(O)c1ccc(Nc2nc(Nc3ccc(C=Cc4ccc(Nc5nc(Nc6ccc(S(=O)(=O)O)cc6)nc(N(CCO)CCO)n5)cc4S(=O)(=O)O)c(S(=O)(=O)O)c3)nc(N(CCO)CCO)n2)cc1	inactive
C=CC(=O)NC(C)(C)C	inactive
Cc1ccccc1CCO	inactive
C=CC(=O)OCCCCCCOC(=O)C=C	inactive
O=C(O)CCC(=O)O	inactive
CC1=CCC2CC1C2(C)C (stereo not given)	inactive
CCC1COC(=O)O1 (stereo not given)	inactive
CCCCNS(=O)(=O)c1ccccc1	inactive
CCc1cccc(CC)c1	inactive
CCCC=C(C=O)CC	inactive
CCOB(OCC)OCC	inactive
